Experimental findings from PubChem BioAssay (Tox21) are described below.

Records with an inconclusive call do not appear. Values without a mark were called inactive. Activity calls are given as the source filed them. Calls follow the shape of the dose curve; as a rule, active = well fitted cell-killing curve with a large enough effect in the repeat runs; inconclusive = weak or mixed curves; inactive = no such curve, though single readings can be large or run the other way.
% is scaled to controls: 0 for no effect and ±100 for the full control effect; potency is read from the fitted curve at half-maximal effect.

This test can be described thus: qHTS assay to identify small molecule antagonists of the peroxisome proliferator-activated receptor delta (PPARd) signaling pathway - cell viability counter screen (AID 743213). Also: nearly all actives have a fitted effect of over 50% in size. Conditions: PPARd-bla HEK293H viability, CellTiter-Glo luminescence, 17 h; series mostly up to 62 µM; viability change, negative = cytotoxic: at the top concentration. The source says: U.S. Tox21 Program National Center for Advancing Translational Sciences [NCATS] NIH Chemical Genomics Center [NCGC] U.S. Environmental Protection Agency [EPA] National Institutes of Environmental Health Sciences [NIEHS] National Toxicology Program [NTP] U.S. Food and Drug Administration [FDA] Tox21 Assay Overview: The peroxisome proliferator-activated receptors (PPARs) are lipid-activated transcription factors of the nuclear receptor superfamily with three distinct subtypes namely PPAR alpha, PPAR delta (PPARd) and PPAR gamma. All these subtypes heterodimerizes with Retinoid X receptor (RXR) and have different physiological functions. […] To identify the compounds that inhibit PPAR-delta signaling, GeneBLAzer PPAR delta UAS-bla HEK293H cell line (Invitrogen, Carlsbad, CA, USA) containing a beta-lactamase reporter gene under the control of an Upstream Activator Sequence (UAS) was used to screen the Tox21 compound library. The cytotoxicity of the Tox21 compound library against the PPARd-bla cell line was tested in parallel by measuring the cell viability using CellTiter-Glo assay (Promega, Madison, WI) in the same wells.
Tox21 Assay Protocol Summary: PPARd-bla cells were dispensed at 3000 cells/5uL/well in 1536-well black wall/clear bottom plates using a Multidrop Combi (Thermo Fisher Scientific, Waltham, MA) dispenser. After the assay plates were incubated at 37 C and 5% CO2 for 5 h, 23 nL of compounds dissolved in DMSO, positive controls or DMSO only was transferred to the assay plate by a Pintool station (Kalypsys, San Diego, CA), followed by addition of 1ul L165041 (300 nM, final concentration in the wells). The assay plates were incubated at 37 C for 17 h, and then 1 uL of LiveBLAzerTM B/G FRET substrate was added using a Bioraptr Flying Reagent Dispenser (FRD) workstation (Beckman Coulter, Indianapolis, IN, USA). The assay plates were incubated at room temperature for 2 h and fluorescence intensity was measured by an Envision plate reader (PerkinElmer, Shelton, CT). For cell viability readout that measures cytotoxicity, 3 ul/well of CellTiter-Glo reagent was added into the assay plates using a Bioraptr FRD. After 30 min incubation at room temperature, the luminescence intensity in the plates was measured using a ViewLux plate reader (PerkinElmer).
In general terms: qHTS replaces the single test concentration by a dilution series.
As for `COc1ccccc1OCC(O)COC(N)=O` (stereo not given), the “viability change, negative = cytotoxic” value is 4.06%.

Turning to `CO[C@@]1(NC(=O)CSCC#N)C(=O)N2C(C(=O)O)=C(CSc3nnnn3C)CS[C@@H]21`, the “viability change, negative = cytotoxic” value was -2.79%.

Consider `CCOc1ccc(NS(=O)(=O)c2ccc(N)cc2)nn1`, for which the “viability change, negative = cytotoxic” value was 18.1%.

With `CC(C)C[C@H](NC(=O)OCC1c2ccccc2-c2ccccc21)C(=O)O`, the “viability change, negative = cytotoxic” value is -0.246%.

For the molecule `Cc1cccc(C)c1NC(=O)CN1CCCCCC1`, the “viability change, negative = cytotoxic” value is 0.606%.

For the molecule `COc1cc(C)ccc1C(C)C`, the “viability change, negative = cytotoxic” value is 4.95%.

As for `O=C(O)C(=O)Cc1c[nH]c2ccccc12`, the “viability change, negative = cytotoxic” value is 8.63%.

As to `COc1ccccc1N1CCN(CCCNc2cc(=O)n(C)c(=O)n2C)CC1`, the “viability change, negative = cytotoxic” value was -6.2%.

Regarding `CN1CCN(N)CC1`, the “viability change, negative = cytotoxic” value was 8.41%.

On to `CC(C)S`, for which the “viability change, negative = cytotoxic” value is -16.6% [at 80.4 µM].

Take `CC1=C(CC(=O)O)c2cc(F)ccc2/C1=C\c1ccc(S(C)(=O)=O)cc1`: the “viability change, negative = cytotoxic” value was 16%.

In the case of `CCN1CC(CCN2CCOCC2)C(c2ccccc2)(c2ccccc2)C1=O` (stereo not given), the “viability change, negative = cytotoxic” value was -0.369%.

For `CCCCNc1cc(C(=O)O)cc(S(N)(=O)=O)c1Oc1ccccc1`, the “viability change, negative = cytotoxic” value is 14.5%.

`NNS(=O)(=O)c1ccc(Oc2ccc(S(=O)(=O)NN)cc2)cc1`: the “viability change, negative = cytotoxic” value was 8.49%.

For `O=C1CCCCC1C1CCCCC1` (stereo not given), the “viability change, negative = cytotoxic” value is 3.16%.

`C1CCOC1`: the “viability change, negative = cytotoxic” value is 5.27% [at 80.4 µM].

In the case of `OCCN(CCO)c1ccccc1`, the “viability change, negative = cytotoxic” value is 2.28%.

For `Cc1ccc(C(C)C)cc1O`, the “viability change, negative = cytotoxic” value was 26.7%.

Take `CCNCCO`: the “viability change, negative = cytotoxic” value is 1.59%.

With `Cc1c[nH]c(=S)[nH]c1=O`, the Potency was 55.1 µM (active).

For `CN1CCN(c2c(F)cc3c(=O)c(C(=O)O)cn(CCF)c3c2F)CC1`, the “viability change, negative = cytotoxic” value was 4.61%.

For `CCCCC(CC)COC(=O)COc1cc(Cl)c(Cl)cc1Cl` (stereo not given), the “viability change, negative = cytotoxic” value is 1.56%.

Take `C=CCc1cc(OC)c(O)c(C(=O)NCCO)c1`: the “viability change, negative = cytotoxic” value was 8.56%.

With `CC(C)C1=CC2=CC[C@@H]3[C@](C)(CCC[C@@]3(C)C(=O)O)[C@H]2CC1`, the “viability change, negative = cytotoxic” value was 5.29%.

With `CCCNC(C)C(=O)Nc1c(C)csc1C(=O)OC` (stereo not given), the “viability change, negative = cytotoxic” value was -12.4%.

With `c1ccc(CN(CC2=NCCN2)c2ccccc2)cc1`, the “viability change, negative = cytotoxic” value was -10.5%.

For `CCCCCCC`, the “viability change, negative = cytotoxic” value was 6.99% [at 80.4 µM].

On to `COC(C)CCO` (stereo not given), for which the “viability change, negative = cytotoxic” value was 2.37%.

In the case of `CC(C)CC(=O)OCc1ccccc1`, the “viability change, negative = cytotoxic” value was 2.97%.

For the molecule `O=S(=O)(O)C(F)(F)F`, the “viability change, negative = cytotoxic” value is -7.15%.

On to `ClC(Cl)Cl`, for which the “viability change, negative = cytotoxic” value is -2.19%.

`O=C(Cl)c1cccc([N+](=O)[O-])c1`: the “viability change, negative = cytotoxic” value is -1.81%.

With `OCc1ccccc1O`, the “viability change, negative = cytotoxic” value was 20.5%.

As to `CN1CCN(C2=Nc3cc(F)ccc3Cc3ccccc32)CC1`, the “viability change, negative = cytotoxic” value was -25.1%.

As to `O=C1CCN(c2ccccc2)N1`, the “viability change, negative = cytotoxic” value is -20.9% [at 80.4 µM].

`OCc1c2ccccc2cc2ccccc12`: the “viability change, negative = cytotoxic” value was -14.9% [at 80.4 µM].

For `C=CC1CO1` (stereo not given), the “viability change, negative = cytotoxic” value was -2.86% [at 80.4 µM].

In the case of `CC(=O)Oc1cc(C(C)C)c(OCCN(C)C)cc1C`, the “viability change, negative = cytotoxic” value is 15.5%.

For the molecule `COC(=O)N[C@H](C(=O)N[C@@H](Cc1ccccc1)[C@@H](O)CN(Cc1ccc(-c2ccccn2)cc1)NC(=O)[C@@H](NC(=O)OC)C(C)(C)C)C(C)(C)C`, the “viability change, negative = cytotoxic” value was 7.65%.

On to `C=CC(C)(O)CC/C=C(\C)CCC=C(C)C` (stereo not given), for which the “viability change, negative = cytotoxic” value is -4.84%.
